According to PubChem BioAssay (NCATS):
Active and inactive are the calls of the source. How the calls were made is not given here.
Potency means the concentration at half of the fitted maximal effect.

What follows are compounds tested on HIV-1 nucleocapsid protein NCp7 (binding to TG oligonucleotide) (assay: HIV Nucleocapsid (AID 346;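 further: potency is for inhibitors that block NC binding and lower polarization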)). Conditions: HIV-1 NC / fluorescein-TGTGTGTG probe, fluorescence polarization.
In short: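 HIV-1 NC (100 nM) binding to fluorescein-labelled ssDNA TG4xF (10 nM) in Hepes pH 7.5, 250mM NaCl, 1uM ZnCl2, TCEP and 2-mercaptoethanol; compounds pin-transferred, 1 hr room temperature, fluorescence polarization read on CCD imager.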
`Cc1noc(C)c1C(=O)N1CCC2(CCCN(c3ccccc3)C2)CC1` was tested, and the Potency was > 20 µM (inactive). With `CCNc1ncc2nc(-c3ccccc3)c(=O)n(CCc3ccccc3)c2n1` the Potency was > 4 µM (inactive). In the case of `COCCn1c(=O)c(-c2cccs2)nc2cnc(Oc3ccccc3)nc21`, the Potency is reported as > 20 µM (inactive). In the case of `Cc1noc(C)c1-c1nccc(Nc2ccc(F)cc2)n1`, the Potency is reported as > 20 µM (inactive). `O=C(c1ccncc1)N1CCC2(CC1)CN(C(c1ccccc1)c1ccccc1)C2` was tested, and the Potency was > 20 µM (inactive). In the case of `O=c1c(-c2ccc(F)cc2)nc2cnc(Oc3ccccc3)nc2n1Cc1cccs1`, the Potency is reported as > 20 µM (inactive). In the case of `CN(C)c1ccc(-c2nc(Nc3ccncc3)c3ccccc3n2)cc1`, the Potency is reported as > 20 µM (inactive). For `CS(=O)(=O)Nc1cccc(-c2cncnc2NCc2ccccc2)c1`, the Potency was > 20 µM (inactive). For `O=C(c1ccncc1)N1CCC[C@@]2(CCN(c3ccncc3)C2)C1`, the Potency was > 20 µM (inactive). With `COc1ccc(Oc2ncc3nc(-c4cn(C)c5ccccc45)c(=O)n(C)c3n2)cc1` the Potency was > 20 µM (inactive). In the case of `CCNc1ncc2nc(-c3cc(F)cc(F)c3)c(=O)n(CCOC)c2n1`, the Potency is reported as > 20 µM (inactive). With `COCCNc1ccnc(-c2ccccc2C)n1` the Potency was > 20 µM (inactive). With `O=c1cnc2cnc(Oc3cccc(Cl)c3)nc2n1CCc1ccccc1` the Potency was > 20 µM (inactive). `c1ccc2c(Nc3ccncc3)nc(-c3ccoc3)nc2c1` was tested, and the Potency was > 20 µM (inactive). With `COc1ccccc1CCn1c(=O)c(-c2ccc(F)cc2)nc2cncnc21` the Potency was > 20 µM (inactive). `O=C(c1ccncc1)N1CCC2(CCN(Cc3ccncc3)CC2)CC1` was tested, and the Potency was > 20 µM (inactive). `CCNc1ncc2nc(-c3cccs3)c(=O)n(Cc3cccc(OC)c3)c2n1` was tested, and the Potency was > 4 µM (inactive). For `CN(C)c1ncc2ncc(=O)n(Cc3cccs3)c2n1`, the Potency was > 20 µM (inactive). With `COc1ccc2[nH]cc(CCNc3ncncc3-c3ccoc3)c2c1` the Potency was > 20 µM (inactive). For `COc1ccc(-c2nc3cnc(OC)nc3n(CCc3ccccc3)c2=O)cc1`, the Potency was > 20 µM (inactive). With `COc1ccccc1-c1cc(N(C)Cc2ccco2)ncn1` the Potency was > 20 µM (inactive). `COc1ccccc1CN1CCCC2(CCN(C(=O)c3ccncc3)CC2)C1` was tested, and the Potency was > 20 µM (inactive). `O=C(Nc1ccccc1)N1CCCC2(CCN(C(=O)c3cc(C(F)(F)F)cc(C(F)(F)F)c3)CC2)C1` was tested, and the Potency was > 20 µM (inactive). `COc1cccc(-c2ccc3ncnc(NC4CC4)c3c2)c1` was tested, and the Potency was > 20 µM (inactive). For `COc1ccc(CNc2ccnc(-c3ccc(N(C)C)cc3)n2)c(OC)c1`, the Potency was > 20 µM (inactive). `COC(=O)N1CCC2(CC1)CCN(c1ccccn1)CC2` was tested, and the Potency was > 20 µM (inactive). `COCCn1c(=O)c(-c2cccc(C#N)c2)nc2cnc(Oc3ccccc3)nc21` was tested, and the Potency was > 20 µM (inactive). With `COc1ncc2nc(-c3ccc(Cl)cc3)c(=O)n(-c3ccccc3)c2n1` the Potency was > 20 µM (inactive). With `COc1ccc2[nH]cc(CCNc3ncnc4ccc(-c5ccccc5CN(C)C)cc34)c2c1` the Potency was > 20 µM (inactive). With `N#Cc1ccc(CN2CCCC3(CCN(C(=O)c4cccc(F)c4)CC3)C2)cc1` the Potency was > 20 µM (inactive). `O=C(Nc1cccc(F)c1)N1CC[C@@]2(CCCN(C(=O)c3ccncc3)C2)C1` was tested, and the Potency was > 20 µM (inactive). For `c1ccc(CNc2ncnc3ccc(-c4ccc5c(c4)OCO5)cc23)cc1`, the Potency was > 20 µM (inactive). With `COc1ccc(Nc2ncc3nc(-c4cccs4)c(=O)n(Cc4cccc(OC)c4)c3n2)cc1` the Potency was 16 µM (inactive). `COc1ccccc1CNc1nc(-c2cccnc2)nc2ccccc12` was tested, and the Potency was > 20 µM (inactive). For `CN1CCN(c2ccnc(-c3ccoc3)n2)CC1`, the Potency was > 20 µM (inactive). With `Cc1noc(C)c1C(=O)N1CCC2(CC1)CCN(c1cccc(-c3ccccc3)c1)CC2` the Potency was > 20 µM (inactive). In the case of `COc1ccc(-c2nc3cnc(N4CCN(C)CC4)nc3n(CCc3ccccc3)c2=O)cc1`, the Potency is reported as > 20 µM (inactive). `O=C(c1ccncc1)N1CCC[C@@]2(CCN(C(c3ccccc3)c3ccccc3)C2)C1` was tested, and the Potency was > 20 µM (inactive). For `COc1ccc(NC(=O)N2CC3(CCN(C(=O)c4ccc(OC)cc4)CC3)C2)cc1`, the Potency was > 20 µM (inactive). For `FC(F)(F)c1ccccc1-c1ccc2ncnc(NCCN3CCOCC3)c2c1`, the Potency was > 20 µM (inactive).
